About 5,100 (32%) of roughly 16,000 compounds were called active. Not shown: some 25% with an inconclusive outcome. Calls follow the shape of the dose curve; as a rule, active = well fitted curve in the direction sought with a large enough effect; inconclusive = small, poorly fitted or top-dose-only effect, or effect the other way; inactive = no such curve, though single readings can be large or run the other way. This is one part of the list.
Target: Cytochrome P450 3A4 (Homo sapiens) (UniProt P08684)
Sequence (P08684 whole entry, looked up): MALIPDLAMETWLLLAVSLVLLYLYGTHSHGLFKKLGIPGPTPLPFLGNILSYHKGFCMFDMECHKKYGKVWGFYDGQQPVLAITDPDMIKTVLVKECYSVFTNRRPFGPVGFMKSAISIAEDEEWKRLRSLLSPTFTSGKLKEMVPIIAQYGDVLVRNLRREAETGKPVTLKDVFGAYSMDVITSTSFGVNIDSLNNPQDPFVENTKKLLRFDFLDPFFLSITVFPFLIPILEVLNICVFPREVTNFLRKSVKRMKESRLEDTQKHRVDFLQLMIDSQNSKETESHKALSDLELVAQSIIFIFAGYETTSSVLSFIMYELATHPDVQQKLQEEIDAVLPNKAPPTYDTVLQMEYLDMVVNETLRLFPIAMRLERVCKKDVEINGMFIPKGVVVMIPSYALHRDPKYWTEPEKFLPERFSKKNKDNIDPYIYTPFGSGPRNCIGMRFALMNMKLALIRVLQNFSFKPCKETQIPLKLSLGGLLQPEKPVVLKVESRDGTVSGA
Assay: Cytochrome panel assay with activity outcomes
Settings: recombinant CYP, pro-luciferin dealkylation, luminescence, p450-cyp3a4; series mostly up to 57.1 µM; activity, negative = inhibition: at the top concentration
% is scaled to controls: 0 for no effect and ±100 for the full control effect.

Compound | AC50 | activity, negative = inhibition
COCCNc1ncnc2ccc(-c3ccoc3)cc12 | – | -6.63% (inactive)
CCNc1ncc2nc(-c3cn(C)c4ccccc34)c(=O)n(Cc3ccc(F)cc3)c2n1 | 15.8 µM (active) | –
O=C(CCn1c(=O)[nH]c2ccsc2c1=O)Nc1ccc(F)c(F)c1 | – | 10.8% (inactive)
CCCOc1cccc(-c2cc(-c3n[nH]c(=S)n3CC)c3ccccc3n2)c1 | 10 µM (active) | –
COCCn1c(=S)[nH]c2cc(C(=O)NC(C)C)ccc2c1=O | – | 13.9% (inactive)
CCc1nc2c(c(SC)nn2-c2ccccc2)c(N)c1C(=O)OC | – | -21.9% [at 11.4 µM] (inactive)
CN1CCC(n2[nH]c(-c3ccccc3)c(Cc3ccccc3)c2=O)CC1 | 3.98 µM (active) | –
COc1ccc(-n2c(=O)cnc3cnc(OC)nc32)cc1 | – | -17.2% (inactive)
COc1ccc(C2C(C(=O)N3CCN(C)CC3)c3ccccc3C(=O)N2C2CCCCC2)cc1 (centres undefined) | 5.01 µM (active) | –
Cc1ccc([C@@]2(C)CC/C(=N/N=C3\CC[C@](C)(c4ccc(C)c(C)c4)c4cc(C)c(C)cc43)c3cc(C)c(C)cc32)cc1C | – | -0.566% [at 11.4 µM] (inactive)
COc1ccc2c(c1OC)C(=O)OC2Nc1ncccc1C (centres undefined) | – | -2.44% [at 2.29 µM] (inactive)
CN(C)C(N)=NCCC[C@H](N)C(=O)O | – | 2.12% (inactive)
C=CCN1C(=O)CN=C1Nc1ccccc1 | – | -22.2% (inactive)
COc1ccc(NC(=O)CSc2nnc(C3CC3)n2-c2ccccc2)cc1 | 3.16 µM (active) | –
COc1ccccc1NC(=O)N1CCCC1C(=O)NCc1ccc2c(c1)OCO2 (centres undefined) | 0.355 µM (active) | –
Cc1c(CCO)c(=O)n(-c2ccccc2)n1S(=O)(=O)c1c(Cl)cc(Cl)cc1Cl | 4.47 µM (active) | –
Cc1ccc(C2C(C(=O)c3sc(C)nc3C)=C(O)C(=O)N2CCN2CCOCC2)o1 (centres undefined) | inactive | –
COc1ccc(NC2=NCC(=O)N2Cc2cccs2)cc1 | 14.1 µM (active) | –
COc1cc(-c2nnc(SCC3(c4ccc(Br)cc4)OCCO3)o2)cc(OC)c1OC | 12.6 µM (active) | –
CCN1CCN(CCCNC(=O)C(NC(=O)C2CCC(C)CC2)C(C)C)CC1 (centres undefined) | – | -9.25% (inactive)
CN1CCN(c2ncncc2-c2ccccc2Cl)CC1 | 1.58 µM (active) | –
CCOC(=O)Nc1ccc2c(c1)OCO2 | 14.1 µM (active) | –
C#CCSc1nncn1C(=O)/C=C/c1ccccc1 | – | -0.406% [at 2.29 µM] (inactive)
CCOC(=O)C1=C(N)n2c(s/c(=C/c3ccccc3)c2=O)=C(C(=O)OCC)C1c1ccccc1 (centres undefined) | – | -8.49% (inactive)
CCCn1c(/C=C/c2ccccc2)nc2ccccc21 | 17.8 µM (active) | –

Compound | AC50 | activity, negative = inhibition
O=C(/C=C/c1ccc(Cl)cc1)NCCSc1ccccc1 | – | 0.692% (inactive)
Clc1ccccc1C(Nc1cnccn1)Nc1cnccn1 | – | -4.71% [at 11.4 µM] (inactive)
CCCCOc1cc(C(=O)NCCN(CC)CC)c2ccccc2n1 | – | -21.5% [at 25.6 µM] (inactive)
CCOC(=O)C1CCN(C(=O)c2ccccc2NC(C)=O)CC1 | – | -0.79% (inactive)
Cc1nc2ccccn2c1/C(O)=C1\C(=O)C(=O)N(CCCn2ccnc2)C1c1ccncc1 (centres undefined) | 11.2 µM (active) | –
CCOC(=O)N/N=C1/C[C@@H](O)[C@@H](O)[C@@H]2[C@@H]3C(=O)N(Cc4ccccc4)C(=O)[C@H]3CC[C@H]12 | – | -22% [at 11.4 µM] (inactive)
N#CC(C#N)=CNCCN1CCN(C=C(C#N)C#N)CC1 | – | -20.1% [at 11.4 µM] (inactive)
COc1ccc(-c2nc(N)c3ncn([C@H]4O[C@@H](CO)[C@@H](O)[C@@H]4O)c3n2)cc1 | – | -0.494% [at 11.4 µM] (inactive)
C/C(CCN1CCCc2nc(C)c(C)cc21)=N\O[C@@H](C)c1cn([C@H](CO)Cc2ccccc2)nn1 | 2 µM (active) | –
COc1cccc(CSCC(=O)O)c1 | – | -5.22% [at 11.4 µM] (inactive)
CC(C)CC1CC(=O)OC1(C)C(=O)CSc1nc2ccccc2s1 (centres undefined) | 15.8 µM (active) | –
O=C(CSc1nnc(-c2ccncc2)n1Cc1ccccc1)Nc1nccs1 | – | -23.1% [at 2.29 µM] (inactive)
COc1ccc(N2C(=O)CC(S/C(N)=N/N=C(\C)c3cccs3)C2=O)cc1 (centres undefined) | 14.1 µM (active) | –
COc1ccccc1OCCOc1ccc(/C=C2/C(=N)N3OC(C)=CC3=NC2=O)cc1OC | – | -12.2% (inactive)
NCCSCCc1ccccc1 | – | -8.42% [at 11.4 µM] (inactive)
COc1ccc2nc(SCC(=O)NN)cc(C)c2c1 | 2.82 µM (active) | –
O=C(c1cc(C(F)(F)F)cc(C(F)(F)F)c1)N1CCC2(CC1)CN(c1ncccn1)C2 | – | -23.6% (inactive)
Cc1ccccc1-n1cnc2cc(NCc3cccs3)ccc21 | 5.01 µM (active) | –
CCCc1cc2c(n1Cc1cc(F)cc(F)c1)C(C)C1CN(C(=O)c3ccccc3)C(C)(C(=O)OC)C21 (centres undefined) | 3.16 µM (active) | –
CS[C@]12C(=O)C[C@]3(C)[C@@H](CC[C@@]3(O)C(=O)CO)[C@@H]1CCC1=CC(=O)CC[C@]12C | – | -14.7% [at 11.4 µM] (inactive)
CCCOc1ccc(CSC(CC(=O)O)C(=O)O)cc1 (centres undefined) | – | -9.38% (inactive)
CC(C)CN1CCC2(CC1)CCN(C(=O)c1csnn1)CC2 | – | -13.7% (inactive)
CCCNc1nc(NCC)nc(OC)n1 | – | 5.69% (inactive)
COc1ccc(NC(=O)c2cccs2)c([N+](=O)[O-])c1 | 14.1 µM (active) | –
